# Screening data deposited in PubChem BioAssay by National Center for Advancing Translational Sciences (NCATS).
# Rab9 promoter act – Rab9 promoter activation | Potency, µM (titrated, usually from 9.22 µM), for inactives: at the top dose activation, negative = inhibition, most hits filed as activators | Huh7 Rab9 promoter-luciferase reporter, luminescence, 24 h | AID 485297 | 2.8% of 320,000 active; also: % of control where 0% means no effect; nearly all actives have a fitted effect of over 60% in size
#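 Measured in stably transfected Huh7 cells bearing a Rab9 promoter–luciferase construct: 24 h compound treatment at 37 °C, followed by luminescence detection.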
# KinaseGlo FLuc – blocks Kinase-Glo luciferase, a counter-screen artifact; Kinase-Glo luciferase, ATP luminescence, 8 min; Potency, µM (doses to about 38.3 µM), inactives show top-dose activity change, negative = inhibition, hits mostly inhibitors; 0.28% of 200,000 active; AID 1379; also: % is scaled to controls: 0 for no effect and ±100 for the full control effect; nearly all actives have a fitted effect of over 60% in size
#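 Recombinant Kinase-Glo luciferase, 10 uM ATP (linear range), luciferin; imidazole pH 7.2 / KCl / MgCl2 / Tween / BSA buffer; 8 min RT; luminescence.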
# NPC1 prom act – activates the NPC1 promoter; Huh7 NPC1 promoter luciferase reporter, 24 h; Potency, µM (doses to about 9.22 µM), inactives show at the highest dose activation, usual class: activators; 2.4% of 320,000 active; also: % of control where 0% means no effect; nearly all actives have a fitted effect of over 60% in size
#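 Stable NPC1-promoter luciferase Huh7 line; cpd (DMSO) 24 h, 37 °C, 5% CO2; Amplite luciferase reagent 10 min RT; luminescence readout. qHTS format.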
# ELG1 genotox – inducers of genotoxicity in HEK293T ELG1-luciferase cells; HEK293T ELG1-luciferase reporter, luminescence, 16 h; Potency, µM (top dose mostly 46 µM), inactives show top-dose activity change, positive = activation, most hits filed as activators; 1.3% of 330,000 active; AID 504466; also: % of control where 0% means no effect; nearly all actives have a fitted effect of over 60% in size
#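 Genotoxicity was scored as increased ELG1-luciferase reporter signal, measured by ONE-Glo luminescence (30 min, room temperature). Compound or vehicle exposure of the HEK293T reporter cells lasted 16 hr at 37°C.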
# FLuc counter – inhibits or activates purified firefly luciferase, miR-21 counter-screen; P08659; purified FLuc, Km substrates, luminescence inhibition; Potency, µM (series often up to 57.5 µM), inactives show at the top dose activity change, negative = inhibition, most hits filed as inhibitors; 6.9% of 360,000 active;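 also: plate controls were vehicle for no effect and reference inhibitor for full effect; nearly all actives have a fitted effect of over 55% in size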
# Target sequence (P08659 whole entry, looked up): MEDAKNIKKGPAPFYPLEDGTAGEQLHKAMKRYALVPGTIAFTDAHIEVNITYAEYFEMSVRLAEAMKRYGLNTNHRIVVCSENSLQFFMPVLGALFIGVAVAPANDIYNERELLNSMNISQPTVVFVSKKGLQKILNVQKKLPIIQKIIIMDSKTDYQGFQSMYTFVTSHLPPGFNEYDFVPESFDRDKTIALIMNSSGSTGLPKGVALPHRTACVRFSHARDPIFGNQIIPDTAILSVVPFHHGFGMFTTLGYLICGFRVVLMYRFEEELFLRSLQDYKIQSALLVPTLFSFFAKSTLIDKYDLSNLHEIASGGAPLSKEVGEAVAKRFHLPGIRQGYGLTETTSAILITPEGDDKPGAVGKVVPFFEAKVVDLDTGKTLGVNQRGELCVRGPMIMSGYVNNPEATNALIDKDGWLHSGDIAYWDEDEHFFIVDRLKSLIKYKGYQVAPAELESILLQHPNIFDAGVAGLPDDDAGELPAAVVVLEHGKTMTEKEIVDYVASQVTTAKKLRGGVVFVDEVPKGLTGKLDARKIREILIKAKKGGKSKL
#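 Purified P. pyralis luciferase, 10 nM final, with Km-level 10 uM D-luciferin and 10 uM ATP in 50 mM Tris acetate pH 7.5, 10 mM Mg acetate, 0.01% Tween-20, 0.05% BSA; 6-point qHTS titration about 60 µM downward; luminescence read.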
# SMN2 splice up – increases expression of the SMN2 splice variant; Potency, µM (highest dose often 46.1 µM), for inactives: top-dose activity change, positive = activation, hits mostly activators; HEK293 SMN2-luciferase splicing reporter, luminescence, 30-36 h; 2.8% of 210,000 active; also: % of control where 0% means no effect; nearly all actives have a fitted effect of over 55% in size
#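 HEK293 cells carry an SMN2 […]–luciferase reporter in which exon 7 inclusion puts luciferase in frame. Cells were plated 10-12 h before compound addition, then incubated 30-36 h at 37C. ONE-Glo luminescence was read; sodium butyrate at 4.5 mM final served as control.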
# The depositor's hits bear a star; u = inconclusive; x = not tested or not shown; [ ] = remark or other dose. An excerpt weighted towards active compounds, which were near 7.3% of everything screened. Calls follow the shape of the dose curve; as a rule, active = well fitted curve in the direction sought with a large enough effect; inconclusive = small, poorly fitted or top-dose-only effect, or another doubt; inactive = no such curve, though single readings can be large; an effect the other way counts as inactive or inconclusive. Potency is read from the fitted curve at half-maximal effect.
SMILES,Rab9 promoter act,KinaseGlo FLuc,NPC1 prom act,ELG1 genotox,FLuc counter,SMN2 splice up
O=C(NCc1cccn1Cc1ccccc1)Nc1ccc(Br)cc1F,x,x,x,x,-1%,x
O=C(CNC(=O)c1ccc(Br)o1)NCc1ccc(Cl)cc1Cl,-5%,x,-4%,11%,-14%,x
COc1cc(/C=N/NC(N)=O)ccc1OC(=O)c1cccs1,-7%,2%,0%,3%,-8%,6%
Cc1noc(C)c1COC(=O)CCCc1nc2ccccc2s1,7%,0%,1%,3%,-6%,16%
O=[N+]([O-])c1ccc(NCCCO)c(S(=O)(=O)N2CCOCC2)c1,0%,2%,1%,4%,-4%,-15%
CN(C)c1cccc(C(=O)N/N=C/c2ccsc2)c1,3.5µM*,2%,3.2µM*,u,3µM*,11µM*
CCCC(=O)Nc1ccc(NC(=O)c2cccc(OC)c2)nc1,3.2µM*,-21%,u,12%,12µM*,u
COC(=O)c1ccc(C2C=C(c3ccc(Cl)cc3)Nc3nc4ccccc4n32)cc1 (stereo not drawn),x,x,x,x,6.7µM*,x
Cc1cccc(C)c1NC(=O)CN1C(=O)S/C(=C\c2cccn2C)C1=O,-9%,9%,-4%,17%,1%,14%
O=C(Nn1cnnc1)c1csc2ccccc12,0%,3%,1%,0%,1%,u
CCOc1ccc(S(=O)(=O)N(C)c2ccc(OCC(=O)N3CCOCC3)cc2)cc1,1%,4%,1%,-3%,-4%,0%
COc1ccc(-c2ccc(SCC(=O)Nc3cc(C)on3)nn2)cc1OC,u,1%,11%,1%,-8%[2.3 µM],x
CCC1(C)Cc2c(sc(NC(=S)NC(=O)c3ccccc3)c2C#N)CO1 (stereo not drawn),28%,3%,18%,5%,6µM*,2%
COc1ccc(-c2nsc(NC(=O)c3cccc(OC)c3)n2)cc1,x,x,x,x,11µM*,-36%
O=C(CSc1nnc(NC(=O)NC2CCCCC2)s1)Nc1ccccc1F,x,x,x,x,3µM*,x
COc1cccc(NC(=O)c2cc3ccccc3cc2OC)c1,13%,x,2%,u,9.5µM*,x
COc1cc2c(cc1OC)-c1cc(Nc3ccc(N(C)C)cc3)nc(=O)n1CC2,-5%,x,-3%,u,12µM*,x
O=C(CS(=O)(=O)c1ccccc1)Nc1ccc(S(=O)(=O)Nc2ncccn2)cc1,0%,1%,-2%,-1%,2%,-5%
C=CCNC(=O)C1CC(=O)N(c2ccc(OCC(=O)Nc3ccccc3)cc2)C1 (stereo not drawn),3.5µM*,-5%,2.8µM*,u,12µM*,13µM*
O=C(COc1ccc(Br)cc1)N1CCc2ccccc2C1,-3%,-2%,1%,-3%,u,-4%
NS(=O)(=O)c1ccc(NC(=O)/C=C/c2ccco2)cc1,u,-1%,1%,9%,-19%,17%
O=[N+]([O-])c1ccc(/C=C/c2ccc3cccc(O)c3n2)cc1,u,x,u,u,2.4µM*,x
O=S(=O)(NCCC1=CCCCC1)c1cccc(Br)c1,-6%,x,-2%,0%,-1%,x
Nc1cccc(-c2nc3ccc(N)cc3s2)c1,u,13µM*,u,u,0.27µM*,13µM*
Cc1cccc(NC(=O)CCc2c(C)nn(-c3ccc(N4CCCCC4)nn3)c2C)c1,u,x,u,9%,5.4µM*,x
Cn1cc(Cl)c(C(=O)OCC(=O)Nc2cccc(Cl)c2)n1,-2%,x,-4%,-2%,2%,x
Cc1ccc(CNC(=O)c2cc(S(=O)(=O)N3CCOCC3)cn2C)cc1,5%,x,1%,1%,9%,x
CCCCOc1ccc(N=Nc2ccc(N)nc2N)cn1,2.5µM*,x,3.2µM*,u,13µM*,x
